For 5 molecules, composite z-score and z-score results are on record in PubChem BioAssay.

Activity calls are given as the source filed them.

Experiment [1] in a line: small molecules captured by biotinylated probe aFSTL3 – biochemical, small-molecule microarray, fluorescence 635/667, stem cell growth factor project, primary screen (AID 1064).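 Also: measures binding of the biotinylated anti-FSTL3 antibody to printed compounds.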 Conditions: higher = more signal.
Experiment [2] in a line: binders from COS7 lysate, DM2A8 probe, primary screen, torsin A project, cell lysate, small-molecule microarray, fluorescence 635/667 (AID 1065). Conditions: higher = more signal, COS7 lysate expressing mutant human TOR1A.
Experiment [3] can be described thus: small molecules captured by biotinylated probe aFGF2 – biochemical, small-molecule microarray, fluorescence 635/667, stem cell growth factor project, primary screen (AID 1067).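 Also: measures binding of biotinylated aFGF2 protein to printed compounds on slides; z-score merges feature fluorescence and signal-to-noise across triplicate slides.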 Conditions: higher = more signal.
Experiment [4] can be described thus: small molecules captured by biotinylated probe aFGF10 – biochemical, small-molecule microarray, fluorescence 635/667, stem cell growth factor project, primary screen (AID 1071).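 Also: score merges 667 nm spot intensity and signal to noise from triplicate slides.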 Conditions: higher = more signal.
The target of experiment [5] is Neurogenic locus notch homolog protein 2 (Homo sapiens) (UniProt Q04721). The experiment can be described thus: small molecules binding Notch2 protein – biochemical, small-molecule microarray, 635 nm fluorescence, stem cell growth factors, primary screen (AID 1073). Conditions: higher = more signal.
Sequence of Neurogenic locus notch homolog protein 2 (Homo sapiens) (Q04721 whole entry, looked up, canonical isoform): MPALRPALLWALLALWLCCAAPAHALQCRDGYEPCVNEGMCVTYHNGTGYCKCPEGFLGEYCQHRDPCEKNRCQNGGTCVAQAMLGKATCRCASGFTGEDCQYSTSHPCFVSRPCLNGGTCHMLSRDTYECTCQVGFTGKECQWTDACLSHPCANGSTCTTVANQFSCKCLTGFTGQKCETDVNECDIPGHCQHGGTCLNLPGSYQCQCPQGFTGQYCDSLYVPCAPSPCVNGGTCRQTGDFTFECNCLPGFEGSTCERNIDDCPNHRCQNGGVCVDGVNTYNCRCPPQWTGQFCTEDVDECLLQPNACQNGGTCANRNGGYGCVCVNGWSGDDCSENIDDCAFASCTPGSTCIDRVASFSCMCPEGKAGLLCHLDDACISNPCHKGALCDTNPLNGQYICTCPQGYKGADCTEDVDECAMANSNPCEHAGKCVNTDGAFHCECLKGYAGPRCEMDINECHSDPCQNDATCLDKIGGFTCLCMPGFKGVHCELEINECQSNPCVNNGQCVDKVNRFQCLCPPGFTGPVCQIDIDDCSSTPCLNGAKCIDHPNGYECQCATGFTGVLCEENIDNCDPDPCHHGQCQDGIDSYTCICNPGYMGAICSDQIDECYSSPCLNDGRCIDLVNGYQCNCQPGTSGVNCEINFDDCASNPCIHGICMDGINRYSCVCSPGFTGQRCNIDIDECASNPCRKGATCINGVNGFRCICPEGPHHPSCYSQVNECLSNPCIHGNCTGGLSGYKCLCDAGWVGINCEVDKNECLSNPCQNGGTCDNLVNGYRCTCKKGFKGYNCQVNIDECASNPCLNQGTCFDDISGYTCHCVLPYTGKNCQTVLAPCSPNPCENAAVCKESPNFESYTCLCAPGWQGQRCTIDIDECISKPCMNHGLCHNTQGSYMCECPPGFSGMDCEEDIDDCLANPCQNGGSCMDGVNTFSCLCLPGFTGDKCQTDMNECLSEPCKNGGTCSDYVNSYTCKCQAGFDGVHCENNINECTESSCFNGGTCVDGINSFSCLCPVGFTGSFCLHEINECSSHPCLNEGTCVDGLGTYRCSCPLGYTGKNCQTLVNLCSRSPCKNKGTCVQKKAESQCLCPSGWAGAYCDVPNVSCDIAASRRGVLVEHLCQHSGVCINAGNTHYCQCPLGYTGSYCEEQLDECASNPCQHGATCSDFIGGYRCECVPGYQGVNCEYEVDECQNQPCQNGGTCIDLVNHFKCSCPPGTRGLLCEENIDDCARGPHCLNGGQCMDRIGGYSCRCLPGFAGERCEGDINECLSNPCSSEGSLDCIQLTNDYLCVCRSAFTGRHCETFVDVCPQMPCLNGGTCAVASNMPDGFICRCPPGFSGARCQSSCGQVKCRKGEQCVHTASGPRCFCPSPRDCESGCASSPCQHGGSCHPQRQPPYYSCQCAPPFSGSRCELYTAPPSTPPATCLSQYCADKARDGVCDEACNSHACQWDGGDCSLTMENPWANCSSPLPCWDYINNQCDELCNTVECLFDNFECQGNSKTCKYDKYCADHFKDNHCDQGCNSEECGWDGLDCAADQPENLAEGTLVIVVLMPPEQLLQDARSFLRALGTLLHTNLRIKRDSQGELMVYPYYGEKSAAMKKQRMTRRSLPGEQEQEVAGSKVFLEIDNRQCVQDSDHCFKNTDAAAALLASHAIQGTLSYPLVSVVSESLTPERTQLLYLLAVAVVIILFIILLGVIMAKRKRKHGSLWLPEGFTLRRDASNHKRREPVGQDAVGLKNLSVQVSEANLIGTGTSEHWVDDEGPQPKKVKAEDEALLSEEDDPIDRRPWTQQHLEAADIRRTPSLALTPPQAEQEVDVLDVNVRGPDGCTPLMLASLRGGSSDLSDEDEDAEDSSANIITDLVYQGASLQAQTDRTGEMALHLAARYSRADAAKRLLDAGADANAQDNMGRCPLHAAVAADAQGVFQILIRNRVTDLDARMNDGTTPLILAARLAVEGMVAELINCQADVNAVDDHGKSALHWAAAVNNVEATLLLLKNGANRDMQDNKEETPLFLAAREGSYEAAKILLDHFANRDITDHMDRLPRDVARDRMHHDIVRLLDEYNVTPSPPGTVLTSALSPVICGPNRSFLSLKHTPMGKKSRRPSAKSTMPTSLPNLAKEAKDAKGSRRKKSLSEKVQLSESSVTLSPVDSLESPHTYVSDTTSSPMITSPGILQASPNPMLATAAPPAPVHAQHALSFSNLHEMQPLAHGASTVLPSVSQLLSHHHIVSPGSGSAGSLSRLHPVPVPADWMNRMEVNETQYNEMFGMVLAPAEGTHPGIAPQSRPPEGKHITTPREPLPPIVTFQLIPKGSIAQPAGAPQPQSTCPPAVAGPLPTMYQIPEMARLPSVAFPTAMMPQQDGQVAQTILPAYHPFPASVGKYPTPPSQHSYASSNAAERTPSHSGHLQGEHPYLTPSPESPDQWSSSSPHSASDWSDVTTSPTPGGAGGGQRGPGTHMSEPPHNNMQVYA
For experiment [6], the target named is Pro-neuregulin-1, membrane-bound isoform (Homo sapiens) (UniProt Q02297). Kind of experiment: small molecules binding neuregulin-1 protein – biochemical, small-molecule microarray, fluorescence 635/667, psychiatric disease protein project, primary screen (AID 1075).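 Also: score combines 667 nm spot fluorescence with signal to noise.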 Conditions: NRG1 binding, 635 nm fluorescence, higher = more signal.
Sequence of Pro-neuregulin-1, membrane-bound isoform (Homo sapiens) (Q02297 whole entry, looked up, the tested form may be a part, canonical isoform): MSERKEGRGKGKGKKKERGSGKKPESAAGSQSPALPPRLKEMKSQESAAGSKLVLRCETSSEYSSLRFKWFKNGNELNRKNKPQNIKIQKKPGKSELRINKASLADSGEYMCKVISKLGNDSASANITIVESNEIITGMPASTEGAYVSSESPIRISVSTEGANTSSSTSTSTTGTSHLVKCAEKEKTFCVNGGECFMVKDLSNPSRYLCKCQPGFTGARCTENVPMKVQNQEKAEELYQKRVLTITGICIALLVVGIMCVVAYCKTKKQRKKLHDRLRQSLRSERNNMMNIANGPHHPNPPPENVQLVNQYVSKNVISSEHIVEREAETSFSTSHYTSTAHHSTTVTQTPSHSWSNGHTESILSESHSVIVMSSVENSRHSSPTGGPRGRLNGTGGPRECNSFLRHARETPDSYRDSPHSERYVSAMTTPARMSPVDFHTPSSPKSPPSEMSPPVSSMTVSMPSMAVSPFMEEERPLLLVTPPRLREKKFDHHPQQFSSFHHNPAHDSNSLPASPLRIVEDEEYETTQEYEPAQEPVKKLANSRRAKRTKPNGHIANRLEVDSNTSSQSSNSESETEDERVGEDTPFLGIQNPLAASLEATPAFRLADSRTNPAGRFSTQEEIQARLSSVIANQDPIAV
In experiment [7] the test system is Neuregulin-1 EGF-like domain. Kind of experiment: small molecules binding NRG1 EGF domain – biochemical, small-molecule microarray, 635 nm fluorescence, primary screen (AID 1081).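 Also: binding of the protein to compounds printed on small-molecule microarray slides.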 Conditions: higher = more signal.
Experiment [8] in a line: FRG1 expression reporter modulators in myotubes – cell-based, C2C12 myotubes, firefly/Renilla luciferase, luminescence, FRG1 inhibition for FSHD, primary screen (AID 1084). Conditions: FRG1 promoter luciferase, higher = more signal, called active from +8 up or from −8 down.
Experiment [9] is described as follows: small molecules captured by biotinylated probe aFST – biochemical, small-molecule microarray, fluorescence 635/667, stem cell growth factor project, primary screen (AID 1086).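 Also: score merges 667 nm fluorescence with signal-to-noise of each printed compound spot.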 Conditions: higher = more signal.
Experiment [10] is described as follows: binders of probe aHhip on microarray, primary screen, stem cell growth factor project, biochemical, small-molecule microarray, fluorescence 635/667 (AID 1087).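 Also: score merges spot fluorescence at 667nm with spot signal to noise ratio.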 Conditions: higher = more signal.
Experiment [11] concerns PRMT1 (protein arginine N-methyltransferase 1). The experiment can be described thus: small molecules binding arginine methyltransferase PRMT1 – biochemical, small-molecule microarray, 635 nm fluorescence, primary screen (AID 1088).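 Also: binding of Prmt1 protein to compounds spotted on small-molecule microarray slides.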 Conditions: higher = more signal.
The nature of experiment [12]: growth effects on S. cerevisiae YJM789 – YJM789 clinical isolate, OD600, 24 h, basal, primary screen (AID 1089).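 Also: growth of clinical yeast isolate S. cerevisiae YJM 789 seeded 1000 cells per well; test concentration not given here.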 Conditions: higher = more signal, called active from +8 up or from −8 down.
A short description of experiment [13]: S. pombe growth modifiers, basal conditions – strain 972, OD600, 24 h, no modulator, primary screen (AID 1090).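 Also: basal condition with compound alone and no growth modifier present; test concentration not given here.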 Conditions: S. pombe 972 growth, higher = more signal, called active from +8 up or from −8 down.
A short description of experiment [14]: budding yeast growth modifiers under rapamycin – strain BY4716, OD600, 96 h, primary screen (AID 1091). Also: test concentration not given here. Conditions: S. cerevisiae BY4716 + rapamycin, higher = more signal, called active from +8 up or from −8 down.
Experiment [15] addresses Torsin-1A-interacting protein 2 (Homo sapiens) (UniProt Q8NFQ8). Kind of experiment: small molecules binding lysate-expressed LULL1 – cell lysate, human LULL1 lysate, 635/667 nm fluorescence, primary screen (AID 1092).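 Also: probe is lysate of COS7 cells overexpressing human LULL1; score merges per-feature 667 nm fluorescence with signal-to-noise.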 Conditions: small-molecule microarray, hLULL1 lysate binding, 635 nm fluorescence; higher = more signal.
Experiment [16] in a line: optical density change of DRC41 E. coli – strain DRC41, OD650, 24 h, E. coli filamentation project, primary screen (AID 1093).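 Also: MC1000 strain lacking acrAB efflux and sulA so SOS filamentation is blocked; test concentration not given here.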 Conditions: E. coli DRC41 growth, higher = more signal, called active from +8 up or from −8 down.
Experiment [17] can be described thus: probe aLefty2 binding to arrayed compounds – biochemical, biotinylated probe, 635/667 nm fluorescence, primary screen (AID 1094).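 Also: score merges spot fluorescence near 667 nm with spot signal-to-noise ratio.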 Conditions: small-molecule microarray, higher = more signal.
Experiment [18] has as its system Noggin (protein binding on small-molecule microarray). Kind of experiment: small molecules binding Noggin protein – biochemical, 635/667 nm fluorescence, primary screen (AID 1095).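 Also: score merges 667 nm feature fluorescence with signal to noise over triplicate slides.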 Conditions: 635 nm fluorescence, higher = more signal.
Experiment [19] deals with Neurogenic locus notch homolog protein 3 (Homo sapiens) (UniProt Q9UM47). The experiment can be described thus: small molecules binding NOTCH3 protein – biochemical, 635/667 nm fluorescence, primary screen (AID 1096). Conditions: small-molecule microarray, 635 nm fluorescence, higher = more signal.
Experiment [20] is described as follows: probe aEGFR binding to arrayed compounds – biochemical, biotinylated probe, 635/667 nm fluorescence, primary screen (AID 1097).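 Also: probe is a biotinylated anti-EGFR antibody binding compounds printed on slides; score combines fluorescence near 667 nm and signal to noise of each spot.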 Conditions: small-molecule microarray, higher = more signal.

Sequence of Torsin-1A-interacting protein 2 (Homo sapiens) (Q8NFQ8 whole entry, looked up): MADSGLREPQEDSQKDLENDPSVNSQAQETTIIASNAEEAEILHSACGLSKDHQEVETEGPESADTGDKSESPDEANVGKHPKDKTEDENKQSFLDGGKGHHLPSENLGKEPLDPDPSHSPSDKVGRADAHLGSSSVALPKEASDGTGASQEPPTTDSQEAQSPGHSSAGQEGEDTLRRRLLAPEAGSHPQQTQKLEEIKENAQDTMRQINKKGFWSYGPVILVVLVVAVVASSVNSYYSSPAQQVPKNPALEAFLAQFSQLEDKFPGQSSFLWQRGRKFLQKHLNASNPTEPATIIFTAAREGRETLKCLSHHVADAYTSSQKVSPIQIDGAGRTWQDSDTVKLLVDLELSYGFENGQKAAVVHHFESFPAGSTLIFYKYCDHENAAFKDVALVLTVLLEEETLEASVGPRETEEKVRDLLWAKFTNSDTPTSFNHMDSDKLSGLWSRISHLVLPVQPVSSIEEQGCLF

As to `C#CCCCON=C1C[C@@H](O)[C@@H](O)[C@@H]2[C@@H]3C(=O)N(c4cccc(Oc5ccccc5)c4)C(=O)[C@@H]3CC[C@H]12`, the composite z-score in experiment [1] is -0.2; in [2], 0.744; in [3] it was -0.129; in experiment [4] it was -0.264; in [5], -0.87; in experiment [6], 0.248. The composite z-score in experiment [7] was 0.425; in [9], -0.464; in experiment [10], -0.0193; in experiment [11] it was -0.684; in experiment [15] it was -0.204; in [17], -0.172. For the same molecule, the figures for the composite z-score in experiment [18], in experiment [19] and in experiment [20] were -0.738, -0.581 and -0.213, respectively. Moreover, the z-score is 1.2 (inactive) in [8]; 0.74 (inactive) in experiment [12]; 0.202 (inactive) in [13]; -0.284 (inactive) in experiment [14]; 0.676 (inactive) in [16].
For `CO[C@@H]1COC(=O)[C@H](CCSC)NC(=O)CC=C[C@@H](C)COC(=O)[C@H](C)NC(=O)CC=C[C@H]1C`, the composite z-score in experiment [1] was -0.605; in experiment [2] it was 1.03; in experiment [3] it was -0.129; in experiment [4], 0.347; in experiment [5], 0.115; in [6], -0.343. For the same molecule, the composite z-score in [7] was 0.871; in [9], 0.457; in experiment [10] it was 0.408; in experiment [11] it was 1.39; in experiment [15], -0.0068; in experiment [17], -0.247. Besides, the composite z-score in [18] was 0.783; in [19] it was 0.989; in [20], -0.201. Besides, the z-score in experiment [8] was -0.0159 (inactive); in experiment [12], 0.153 (inactive); in experiment [13], -0.266 (inactive); in experiment [14], 0.291 (inactive); in [16], 1.01 (inactive).
Consider `CC[C@@H](c1ccccc1)n1c(=O)n2n(c1=O)[C@H]1[C@H](O)[C@@H]3O[C@@H]3C(=NOC[C@@H](O)COCc3ccco3)[C@H]1CC2`, for which the composite z-score in [1] is -0.437; in experiment [2] it was 0.615; in experiment [3] it was -0.116; in experiment [4], 0.25; in experiment [5], -1.17; in experiment [6], -0.552. Moreover, the composite z-score in experiment [7] was 0.727; in [9], -0.113; in [10] it was -0.741; in experiment [11], -0.862; in [15] it was -1.1; in [17], -0.215. In addition, the values for the composite z-score in [18], in experiment [19] and in [20] were 0.0447, -0.979 and -0.185, respectively. Further, the z-score was 0.0269 (inactive) in [8]; -0.697 (inactive) in experiment [12]; -0.552 (inactive) in [13]; -0.624 (inactive) in experiment [14]; 0.568 (inactive) in experiment [16].
In the case of `Cc1cc2c(nc1C)CCCCN2CC(C)ON=C[C@@H](C)[C@H](OCc1ccccc1)C(C)C` (stereo not given in full), the composite z-score was -0.0674 in [1]; -0.777 in experiment [2]; -0.307 in experiment [3]; -1.05 in experiment [4]; -1.38 in experiment [5]; -0.317 in experiment [6]. Also, the composite z-score was -0.366 in [7]; -0.514 in experiment [9]; -0.0994 in experiment [10]; -0.766 in [11]; -1.02 in [15]; -0.204 in experiment [17]. Besides, the composite z-score in [18] was -0.913; in experiment [19], -1.01; in experiment [20], -0.3. Besides, the z-score was -0.154 (inactive) in experiment [8]; -0.715 (inactive) in experiment [12]; -14.4 (active) in experiment [13]; 0.365 (inactive) in experiment [14]; 0.162 (inactive) in experiment [16].
Regarding `COc1cccc([C@H]2Oc3ccc(OC)cc3C(=NOC[C@@H](O)COCc3ccco3)[C@@H]2O)c1`, the composite z-score is -0.434 in experiment [1]; 0.0488 in [2]; -0.158 in experiment [3]; -1.12 in experiment [4]; -1.29 in [5]; -0.984 in experiment [6]. The composite z-score was -1.7 in experiment [7]; -0.625 in [9]; -0.388 in experiment [10]; -1.03 in experiment [11]; -1.32 in [15]; -0.103 in [17]. Moreover, the composite z-score is -0.149 in experiment [18], -1.88 in experiment [19] and -0.274 in experiment [20]. Also, the z-score is -0.765 (inactive) in experiment [8]; -2.24 (inactive) in experiment [12]; -1.36 (inactive) in [13]; -1.22 (inactive) in experiment [14]; 0.32 (inactive) in experiment [16].
